Screening results: PubChem, National Center for Advancing Translational Sciences (NCATS)
FLuc counter – qHTS profiling assay for firefly luciferase inhibitor/activator using purifed enzyme and Km concentrations of substrates (counterscreen for miR-21 project); 360,000 tested, 6.9% active; purified FLuc, Km substrates, luminescence inhibition; Potency, µM (highest dose often 57.5 µM), without a hit: at the top dose activity change, negative = inhibition, hits mostly inhibitors;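 further: plate controls were vehicle for no effect and reference inhibitor for full effect; nearly all actives have a fitted effect of over 55% in size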
Target sequence (P08659 whole entry, looked up): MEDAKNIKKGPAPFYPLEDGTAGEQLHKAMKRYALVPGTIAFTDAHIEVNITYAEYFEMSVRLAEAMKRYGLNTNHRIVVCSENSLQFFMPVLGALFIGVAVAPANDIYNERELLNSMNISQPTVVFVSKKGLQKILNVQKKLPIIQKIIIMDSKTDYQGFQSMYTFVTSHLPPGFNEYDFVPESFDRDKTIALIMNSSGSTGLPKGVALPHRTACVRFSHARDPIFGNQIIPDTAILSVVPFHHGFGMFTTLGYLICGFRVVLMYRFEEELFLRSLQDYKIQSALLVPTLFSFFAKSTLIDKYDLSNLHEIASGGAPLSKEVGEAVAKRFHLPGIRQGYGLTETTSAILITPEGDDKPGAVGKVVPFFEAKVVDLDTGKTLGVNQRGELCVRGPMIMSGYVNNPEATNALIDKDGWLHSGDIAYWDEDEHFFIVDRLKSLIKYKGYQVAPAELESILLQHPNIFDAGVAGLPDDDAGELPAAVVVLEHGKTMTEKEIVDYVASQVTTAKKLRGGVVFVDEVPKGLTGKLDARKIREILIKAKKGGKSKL
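Purified P. pyralis luciferase, 10 nM final, with Km-level 10 uM D-luciferin and 10 uM ATP in 50 mM Tris acetate pH 7.5, 10 mM Mg acetate, 0.01% Tween-20, 0.05% BSA; 6-point qHTS titration about 60 µM downward; luminescence read.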
Rab9 prom act – qHTS Assay for Rab9 Promoter Activators. Potency, µM (titrated, usually from 9.22 µM), without a hit: at the top dose activation, negative = inhibition, actives largely listed as activators. 320,000 tested, 2.8% active. Huh7 Rab9 promoter-luciferase reporter, luminescence, 24 h; further: % of control where 0% means no effect; nearly all actives have a fitted effect of over 60% in size
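Luminescence read-out: Huh7 cells stably expressing Rab9-luciferase, treated 24 h with compound at 37 °C, then lysed with luciferase reagent for 10 min at ambient before reading.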
SMN2 splice up – qHTS Assay for Enhancers of SMN2 Splice Variant Expression | HEK293 SMN2-luciferase splicing reporter, luminescence, 30-36 h | Potency, µM (highest dose often 46.1 µM), inactives show at the top dose activity change, positive = activation, hits mostly activators | 210,000 tested, 2.8% active | AID 1458, 2008; further: % of control where 0% means no effect; nearly all actives have a fitted effect of over 55% in size
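HEK293 cells carry an SMN2 […]–luciferase reporter in which exon 7 inclusion puts luciferase in frame. Cells were plated 10-12 h before compound addition, then incubated 30-36 h at 37C. ONE-Glo luminescence was read; sodium butyrate at 4.5 mM final served as control.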
NPC1 promoter act – qHTS Assay for NPC1 Promoter Activators. 320,000 tested, 2.4% active. Potency, µM (top dose mostly 9.22 µM), for inactives: at the highest dose activation, most hits filed as activators. Huh7 NPC1 promoter luciferase reporter, 24 h; further: % of control where 0% means no effect; nearly all actives have a fitted effect of over 60% in size
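Cells: Huh7 expressing luciferase under the NPC1 promoter, 1500/well. Seeded 2 h, compound added, incubated 24 h at 37 °C. Luciferase reagent, 10 min ambient, then luminescence.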
ELG1 genotoxic – qHTS screen for small molecules that induce genotoxicity in human embryonic kidney (HEK293T) cells expressing luciferase-tagged ELG1. 330,000 tested, 1.3% active. Potency, µM (doses to about 46 µM), for the others: at the highest dose activity change, positive = activation, actives largely listed as activators. AID 504466, 2011. HEK293T ELG1-luciferase reporter, luminescence, 16 h; further: % of control where 0% means no effect; nearly all actives have a fitted effect of over 60% in size
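Screening used a luciferase reporter fused to human ELG1 in HEK293T cells. Luminescence was read on a CCD plate imager after 16 hr exposure and 30 min ONE-Glo incubation.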
ELG1 DNA repair – qHTS screen for small molecules that inhibit ELG1-dependent DNA repair in human embryonic kidney (HEK293T) cells expressing luciferase-tagged ELG1; 330,000 tested, 2.3% active; Potency, µM (top dose mostly 46.1 µM), inactives show top-dose activity change, negative = inhibition, actives largely listed as inhibitors; HEK293T ELG1-luciferase reporter, luminescence, 16 h; DNA damage induced by 5-fluorouridine; AID 504467, 2011; further: on the % scale 0 is the no-effect control and ±100 the full control effect; nearly all actives have a fitted effect of over 55% in size
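DMSO vehicle served as the neutral condition. Each well held 2,000 cells given 5-fluorouridine plus compound; after 16 hr at 37 °C/5% CO2, ONE-Glo was added and luciferase measured 30 min later.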
* marks the source's active call; other numbers are inactive results; [ ] = dose if it differs, or a comment. Shown are actives, neighbours in structure and some others; about 9.4% of the full set was active somewhere. The call rests on the fitted dose curve; in most records, active means well fitted curve in the direction sought with a large enough effect; inconclusive means small, poorly fitted or top-dose-only effect, or another doubt; inactive means no such curve, though single readings can be large; an effect the other way counts as inactive or inconclusive. Potency means the concentration at half of the fitted maximal effect.

How did O=C(NCCc1ccc(Cl)cc1)c1ccc(CS(=O)(=O)Cc2ccccc2F)o1 do in these assays?
FLuc counter: -17%

Results for COc1cc(/C=N\NC(=O)c2ccc(-c3ccccc3)cc2)cc(OC)c1OC(C)=O ?
FLuc counter: inconclusive; Rab9 prom act: 12%; NPC1 promoter act: -3%; ELG1 genotoxic: -2%; ELG1 DNA repair: -26%

How did CC(C)=NOC(=O)c1ccc(-c2ccccc2)cc1 do in these assays?
FLuc counter: 8.5µM*; Rab9 prom act: -11%; SMN2 splice up: inconclusive; NPC1 promoter act: 0%; ELG1 genotoxic: 1%; ELG1 DNA repair: 3%

How did COC(=O)C1=C(C)NC(C)=C(C(=O)OC)C1c1ccc(C)o1 do in these assays?
FLuc counter: 1%; Rab9 prom act: -4%; NPC1 promoter act: -3%; ELG1 genotoxic: 3%; ELG1 DNA repair: 0%

Results for CCN(CC)S(=O)(=O)c1cc(NC(=O)c2n[nH]c(=O)c3ccccc23)ccc1C ?
FLuc counter: 24µM*; Rab9 prom act: inconclusive; SMN2 splice up: -26%; NPC1 promoter act: 6%; ELG1 genotoxic: -12%; ELG1 DNA repair: inconclusive

Results for COc1cccc(N2CCN(C(=O)CCCCCn3c(=S)[nH]c4cc5c(cc4c3=O)OCO5)CC2)c1 ?
FLuc counter: -1%; Rab9 prom act: -5%; NPC1 promoter act: -4%; ELG1 genotoxic: inconclusive; ELG1 DNA repair: 4%

Results for Cc1cc(C)n2cc(COc3ccc4ccccc4c3)nc2n1 ?
FLuc counter: 2.4µM*; Rab9 prom act: 1.1µM*; SMN2 splice up: 13µM*; NPC1 promoter act: 1.8µM*; ELG1 genotoxic: inconclusive; ELG1 DNA repair: inconclusive

Results for O=C(COC(=O)c1ccccc1F)NC1CCCC1 ?
FLuc counter: 24µM*; Rab9 prom act: -1%; NPC1 promoter act: -2%; ELG1 genotoxic: 1%; ELG1 DNA repair: 16%

How did Cc1nc2ccc(S(=O)(=O)N(C)CC(=O)Nc3ccc(Br)c(C)c3)cc2s1 do in these assays?
FLuc counter: -18%; SMN2 splice up: 11%

What do the screens show for `O=C(Nc1ccc(F)cc1)N(Cc1ccco1)Cc1cc2cc3c(cc2[nH]c1=O)OCO3`?
FLuc counter: 2%; Rab9 prom act: -2%; SMN2 splice up: -65%; NPC1 promoter act: -4%; ELG1 genotoxic: -17%; ELG1 DNA repair: 23µM*

How did Cc1ccc(N2CCN(C(=O)c3c(C)oc4nc(C)nc(N5CCCC5)c34)CC2)c(C)c1 do in these assays?
FLuc counter: -3%

What do the screens show for `CSc1ccccc1NC(=O)Nc1cccc(F)c1`?
FLuc counter: 21µM*; Rab9 prom act: inconclusive; NPC1 promoter act: 16%; ELG1 genotoxic: 1%; ELG1 DNA repair: 17%

Results for O=C(O)c1ccc(-c2nc(-c3ccc(Cl)cc3Cl)cs2)cc1 ?
FLuc counter: 8.5µM*; Rab9 prom act: 1.4µM*; SMN2 splice up: 11µM*; NPC1 promoter act: 1.6µM*; ELG1 genotoxic: inconclusive; ELG1 DNA repair: inconclusive

What do the screens show for `O=C(COC(=O)COc1ccc2c(c1)CCC2)Nc1ccccc1`?
FLuc counter: inconclusive; Rab9 prom act: 14%; NPC1 promoter act: -2%; ELG1 genotoxic: 10%; ELG1 DNA repair: inconclusive

How did COc1ccc2cc(CCNC(=O)c3ccco3)c(=O)[nH]c2c1 do in these assays?
FLuc counter: 12µM*; Rab9 prom act: 1.4µM*; NPC1 promoter act: 1.6µM*; ELG1 genotoxic: 10µM*; ELG1 DNA repair: inconclusive

Results for Cc1cc(/C=C2\SC(=S)NC2=O)c(C)[nH]1 ?
FLuc counter: 11µM*; Rab9 prom act: 9%; SMN2 splice up: 19%; NPC1 promoter act: 8%; ELG1 genotoxic: inconclusive; ELG1 DNA repair: inconclusive

How did COc1ccc(S(=O)(=O)N2CCCCC2)cc1NC(=O)C1COc2ccccc2O1 (stereo not given) do in these assays?
FLuc counter: -3%; Rab9 prom act: -4%; NPC1 promoter act: -5%; ELG1 genotoxic: -8%; ELG1 DNA repair: 18µM*

What do the screens show for `COc1ccc(NC(C)=O)cc1NC(=O)C1(c2cccs2)CCOCC1`?
FLuc counter: 1%

How did CCc1nnc(NC(=O)CSc2nccn2-c2cccc(C)c2C)s1 do in these assays?
FLuc counter: 6%; Rab9 prom act: -8%; SMN2 splice up: -74%; NPC1 promoter act: -10%; ELG1 genotoxic: -8%; ELG1 DNA repair: 9.2µM*

Results for COC(=O)c1cccc(NC(=O)c2cc3sccc3n2C)c1 ?
FLuc counter: 15µM*; Rab9 prom act: 1.8µM*; SMN2 splice up: 11µM*; NPC1 promoter act: 1.3µM*; ELG1 genotoxic: inconclusive; ELG1 DNA repair: inconclusive

What do the screens show for `COc1cccc(C(=O)Nc2cccc(C(=O)OCc3cc(=O)n4nc(C5CC5)sc4n3)c2)c1`?
FLuc counter: -18%

Results for Cc1ccc(-c2csc(=S)[nH]2)cc1 ?
FLuc counter: inconclusive; Rab9 prom act: inconclusive; NPC1 promoter act: 3.2µM*; ELG1 genotoxic: inconclusive; ELG1 DNA repair: inconclusive

Results for CC1(CC(=O)O)O[C@H]2CCCCC[C@H]2O1 (stereo partly drawn) (tested in a mixture with another compound) ?
SMN2 splice up: 6%[9.22 µM]

How did CN(C)/C=C/C(=O)c1ccc(Cl)s1 do in these assays?
FLuc counter: -13%; Rab9 prom act: 13%; SMN2 splice up: 2%; NPC1 promoter act: 6%; ELG1 genotoxic: inconclusive; ELG1 DNA repair: inconclusive

How did COc1ccc(Cn2c(C(=O)O)c(CNCCc3ccccc3Cl)c3ccc(C)cc32)cc1 do in these assays?
FLuc counter: -10%

What do the screens show for `O=C(OCC(=O)N1CCC(Cc2ccccc2)CC1)c1ccccc1F`?
FLuc counter: 4.3µM*; Rab9 prom act: 2%; NPC1 promoter act: 1%; ELG1 genotoxic: 3%; ELG1 DNA repair: inconclusive

Results for CC(C)(C)C(=O)Nc1ccc(C(=O)NCc2cccnc2)cc1 ?
FLuc counter: inconclusive; SMN2 splice up: 3%

What do the screens show for `N#Cc1nc(-c2cccc3ccccc23)oc1NCC#CCOC(=O)c1cccs1`?
FLuc counter: -20%; Rab9 prom act: 2%; NPC1 promoter act: -1%

What do the screens show for `NC(=O)c1ccsc1NC(=O)COC(=O)c1ccc(Cl)c(N)c1`?
FLuc counter: inconclusive; Rab9 prom act: 1%; NPC1 promoter act: 0%; ELG1 genotoxic: -27%; ELG1 DNA repair: 12µM*
